Data published in PubChem BioAssay (NCATS).
Records with an inconclusive call do not appear. Where a call stands in place of a potency, no number is given. Unmarked numbers belong to inactive results. Activity calls are given as the source filed them. Calls follow the shape of the dose curve; as a rule, active = well fitted cell-killing curve with a large enough effect; inconclusive = small, poorly fitted or top-dose-only effect, or effect the other way; inactive = no such curve, though single readings can be large or run the other way.

Columns and labels:
[1] = Viability qHTS for spleen associated tyrosine kinase inhibitor (SYKi) naive MV4-11 cells (AID 1963823); also: nearly all actives have a fitted effect of over 40% in size
Procedure, shortened: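 In this viability screen, compounds acted on SYK inhibitor naive MV4-11 cells for three days (72 hr, 37 C). Remaining viable cells were measured by CellTiter-Glo luminescence following a 10 min room-temperature development.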

[2] = Viability qHTS for spleen associated tyrosine kinase inhibitor (SYKi) drug resistant MV4-11 cells (AID 1963824); also: nearly all actives have a fitted effect of over 35% in size
Procedure, shortened: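 SYK-inhibitor-resistant MV4-11 AML cells were seeded at 500 per well onto compound and cultured 72 hours (37 °C, 5% CO2). CellTiter-Glo was then added, and after 10 min at room temperature, luminescence gave viability.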
Potency is read from the fitted curve at half-maximal effect.

With `COc1cc(C2Oc3c(O)cc(CCCO)cc3C2CO)ccc1O[C@H]1O[C@H](C)[C@@H](O)[C@H](O)[C@@H]1O` (some centres undefined) as the molecule, how does the Potency [1] read?
The Potency was “inactive”.

What about the Potency [2] of the same molecule?
The Potency was “inactive”.

Which Potency [1] does the source give for `CC(=O)O[C@@H]1[C@@H](OC(=O)/C=C/c2ccccc2)[C@@H](OC(C)=O)[C@H](O[C@H]2[C@@H]3C=CO[C@@H](O[C@@H]4O[C@H](CO)[C@@H](O)[C@H](O)[C@H]4O)[C@@H]3[C@@]3(CO)O[C@@H]23)O[C@H]1C` here?
The Potency was “inactive”.

What about the Potency [2] of the same molecule?
The Potency was “inactive”.

With `COc1cc(C(C)C)c(Oc2cnc(N)nc2N)cc1I` as the molecule, how does the Potency [1] read?
The Potency was 10.3 µM (active).

What about the Potency [2] of the same molecule?
Its Potency is 10.3 µM (active).

Which viability (% of control) [1] does the source give for `CC1OC(OCC2OC(OC3CCC4(C)C(CCC5(C)C4CC=C4C6CC(C)(C)CCC6(C(=O)OC6OC(CO)C(O)C(O)C6O)CCC45C)C3(C)CO)C(O)C(O)C2O)C(O)C(O)C1O` (centres undefined) here?
Its viability (% of control) is 79.6% [at 9.25 µM].

What about the viability, % of control [2] of the same molecule?
The viability, % of control was 96.2% [at 9.25 µM].

Which Potency [1] does the source give for `CN(CCCN1c2ccccc2CCc2ccccc21)CC(=O)c1ccc(Cl)cc1` here?
The Potency was 23.7 µM (active).

And the Potency [2]?
The Potency was 13.3 µM (active).

For `CC1=C(C(=O)O)/C(=C\CO[C@@H]2O[C@H](CO)[C@@H](O)[C@H](O)[C@H]2O)C(OC(=O)/C=C/c2ccc(O)cc2)C1` (some centres undefined), which Potency [1] is on record?
Its Potency is “inactive”.

And the Potency [2]?
Its Potency is “inactive”.

For `CCC/C=C/C=C/C1CC(O)C(O)C(=O)C1CO` (centres undefined), which Potency [1] is on record?
The Potency was “inactive”.

And the Potency [2]?
The Potency was “inactive”.

With `COC1CC(O[C@H]2CC[C@@]3(C)C(=CC[C@]4(O)C3[C@H](OC(C)=O)[C@@H](OC(=O)c3ccccc3)[C@]3(C)[C@@H](C(C)=O)CC[C@@]34O)C2)OC(C)C1OC1CC(OC)C(OC2CC(OC)C(OC3OC(C)C(OC4OC(CO)C(O)C(O)C4O)C(OC)C3O)C(C)O2)C(C)O1` (some centres undefined) as the molecule, how does the viability (% of control) [1] read?
The viability (% of control) was 74.5% [at 9.25 µM].

What about the viability, % of control [2] of the same molecule?
The viability, % of control was 66.2% [at 9.25 µM].

With `CC12CCC3c4ccc(O)cc4CCC3C1CC(OC1OC(C(=O)O)C(O)C(O)C1O)C2O` (centres undefined) as the molecule, how does the Potency [1] read?
Its Potency is “inactive”.

And the Potency [2]?
Its Potency is “inactive”.

With `C=C(CO)C12OC1C1(C)C(=CC2=O)C(O)C(O)CC1C` (centres undefined) as the molecule, how does the Potency [1] read?
The Potency was “inactive”.

What about the Potency [2] of the same molecule?
The Potency was “inactive”.

For `CC1OC2O[C@H]3[C@@H](OCC(O)[C@H]3O)OC(=O)C34CCC(C)(C)CC3C3=CCC5C6(C)CC(O)C(OC7OC(CO)C(O)C(O)C7O[C@@H]7OC[C@H](OC(=O)CC(C)(O)CC(=O)OC1C(OC1OCC(O)C(O)C1O)C2O)[C@@H](O)[C@H]7O)C(C)(CO)C6CCC5(C)C3(C)CC4` (some centres undefined), which Potency [1] is on record?
The Potency was 8.93 µM (active).

And the Potency [2]?
The Potency was 7.09 µM (active).

For `O=C1C(Cl)=C(N2CCOCC2)C(=O)N1c1ccc(Cl)c(Cl)c1`, which Potency [1] is on record?
The Potency was 5.63 µM (active).

And the Potency [2]?
The Potency was 5.02 µM (active).

With `CC(C)C1CCC(C(=O)N[C@@H](Cc2ccccc2)C(=O)O)CC1` (some centres undefined) as the molecule, how does the Potency [1] read?
Its Potency is “inactive”.

What about the Potency [2] of the same molecule?
Its Potency is “inactive”.

For `C[C@@H]1O[C@@H](O[C@H]2[C@H](OC(=O)[C@]34CCC(C)(C)C[C@H]3C3=CCC5[C@@]6(C)C[C@H](O)[C@H](O[C@@H]7O[C@H](CO)[C@@H](O)[C@H](O)[C@H]7O)[C@@](C)(CO)C6[C@H](O)C[C@@]5(C)[C@]3(C)CC4)OC[C@H](O)[C@@H]2O)[C@H](O)[C@H](O)[C@H]1O[C@@H]1OC[C@@H](O)[C@H](O[C@@H]2OC[C@](O)(CO)[C@H]2O)[C@H]1O` (some centres undefined), which viability (% of control) [1] is on record?
The viability (% of control) was 85.2% [at 9.25 µM].

And the viability, % of control [2]?
The viability, % of control was 102% [at 9.25 µM].

Which results are given for `Cc1cc(O)cc(Oc2cc(C)c(C(=O)O)c(O)c2)c1`?
Potency [1]: inactive; Potency [2]: inactive

With `COC(=O)C1=COC(OC2OC(CO)C(O)C(O)C2O)C2C(C)CC(=O)C12O` (centres undefined) as the molecule, how does the Potency [1] read?
The Potency was “inactive”.

And the Potency [2]?
The Potency was “inactive”.

For `CC[C@H](CO)Nc1nc(NCc2ccc(-c3ccccn3)cc2)c2ncn(C(C)C)c2n1`, which Potency [1] is on record?
Its Potency is 0.13 µM (active).

What about the Potency [2] of the same molecule?
The Potency was 0.259 µM (active).

Which results are given for `COc1ccc2cc(-c3cc(-c4cc(Cl)cc(Cl)c4)nn3C(C)c3ccc(C(=O)NCCC(=O)O)cc3)ccc2c1` (centres undefined)?
Potency [1]: 23.1 µM (active); Potency [2]: 25.9 µM (active)

What does the source list for `CC(=O)O[C@@]1(C)[C@@H]2CC(=C(C)C)C(=O)C[C@@]2(C)CC[C@H]1OC(=O)C1(C)OC1C` (some centres undefined)?
Potency [1]: inactive; Potency [2]: inactive

For `O=C(O)c1ccc(OC2OC(CO)C(O)C(O)C2O)cc1` (centres undefined), which Potency [1] is on record?
The Potency was “inactive”.

And the Potency [2]?
The Potency was “inactive”.

Which viability (% of control) [1] does the source give for `C=C1CC[C@@H]2[C@@](C)(CO[C@@H]3O[C@H](CO)C(O)[C@H](O)C3O)[C@H](O)CC[C@@]2(C)[C@@H]1CC/C(C)=C/CO` (some centres undefined) here?
Its viability (% of control) is 93.2% [at 9.25 µM].

And the viability, % of control [2]?
Its viability, % of control is 101% [at 9.25 µM].

Which Potency [1] does the source give for `CC(C)=CCCC1(C)Oc2cc3c(c4c2C2C(O4)C(C)(O)CCC21)CN(C(CCC(=O)O)C(=O)O)C3=O` (centres undefined) here?
Its Potency is “inactive”.

What about the Potency [2] of the same molecule?
The Potency was “inactive”.
